# The source made the active and inactive calls.
# Experiments:
# [1] = molecular target: Albumin (Bos taurus) (UniProt P02769); experiment: bovine serum albumin binders on microarray, profiling panel, artefact control for SMM control protein annotation, biochemical, small-molecule microarray, Alexa647 label, 635/667 nm fluorescence (AID 1118); conditions: BSA-A647 binding, fluorescence 635 nm, higher = more signal;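 also: score merges 667 nm emission intensity and signal-to-noise per printed compound spot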
# [2] = small-molecule microarray binders of probe aXIP, primary screen, biochemical, NeuroSMM set, 635/667 nm fluorescence (AID 1119); conditions: higher = more signal, called active from +8 up or from −8 down;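 also: probe is the protein aXip251-270 applied at 1 µg/mL to compound-printed slides; binding of probe to printed compounds measured as 667 nm fluorescence plus signal to noise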
# [3] = small-molecule binders of probe aNOTCH3, primary screen, biochemical, small-molecule microarray, 635/667 nm fluorescence (AID 1120); conditions: higher = more signal;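 also: probe is a biotin-tagged antibody raised against NOTCH3 rather than NOTCH3 protein; score merges spot fluorescence near 667 nm with spot signal to noise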
# [4] = small-molecule binders of probe aNOTCH2, primary screen, biochemical, small-molecule microarray, 635/667 nm fluorescence (AID 1121); conditions: higher = more signal;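 also: score merges feature fluorescence read at 667 nm with its signal to noise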
# [5] = molecular target: Carbonic anhydrase 2 (Homo sapiens) (UniProt P00918); experiment: CAII small-molecule binders, profiling panel, biochemical, small-molecule microarray, Alexa647-labelled CAII (AID 1122); conditions: CAII-A647 binding fluorescence, higher = more signal
# [6] = COS7 lysate on small-molecule microarray, probe aHis, 635 nm (AID 1123); conditions: COS7 cell lysate, fluorescence, higher = more signal;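 also: z-score combines 667nm fluorescence intensity with signal-to-noise per printed compound spot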
# [7] = compound binding in COS7 lysate, probe aLAP1, primary screen, cell lysate, small-molecule microarray (AID 1124); conditions: probe aLAP1, fluorescence, higher = more signal;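 also: lysate comes from COS7 cells expressing LAP1 and is applied at 0.3 µg/mL; score merges spot fluorescence near 667 nm with signal-to-noise over triplicate slides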
# [8] = tested on: Sam68 (KHDRBS1); experiment: Sam68 small-molecule binders, primary screen, biochemical, small-molecule microarray, 635 nm fluorescence (AID 1125); conditions: small-molecule microarray binding, higher = more signal;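 also: score merges 667 nm channel intensity with signal to noise over triplicate slides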
# [9] = tested on: Chordin-like protein 2 (CHRDL2); experiment: CHRDL2 small-molecule binders, primary screen, biochemical, small-molecule microarray, 635 nm fluorescence (AID 1126); conditions: small-molecule microarray binding, fluorescence 635 nm; higher = more signal;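 also: printed compound slides probed with Chrdl2 protein at 4 µg/mL for 1 h at 4 C; score merges 667 nm emission intensity with signal to noise over three replicate slides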
# [10] = molecular target: Concanavalin-A (Canavalia ensiformis) (UniProt P02866); experiment: ConA small-molecule binders, primary screen, artefact control for SMM control protein annotation, biochemical, small-molecule microarray, Alexa647 label, 635 nm (AID 1127); conditions: ConA-A647 binding fluorescence, higher = more signal;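 also: z combines 667 nm emission intensity with signal-to-noise across three replicate slides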
# Concanavalin-A (Canavalia ensiformis), sequence (P02866 whole entry, looked up): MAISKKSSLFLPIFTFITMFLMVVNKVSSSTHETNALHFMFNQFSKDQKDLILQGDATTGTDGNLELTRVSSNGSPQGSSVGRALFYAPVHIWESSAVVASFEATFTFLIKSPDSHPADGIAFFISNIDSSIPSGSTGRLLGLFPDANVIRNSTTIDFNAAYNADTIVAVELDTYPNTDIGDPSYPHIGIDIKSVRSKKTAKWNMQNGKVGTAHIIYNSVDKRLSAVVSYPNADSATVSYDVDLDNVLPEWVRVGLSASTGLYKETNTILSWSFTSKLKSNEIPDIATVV
# Albumin (Bos taurus), sequence (P02769 whole entry, looked up): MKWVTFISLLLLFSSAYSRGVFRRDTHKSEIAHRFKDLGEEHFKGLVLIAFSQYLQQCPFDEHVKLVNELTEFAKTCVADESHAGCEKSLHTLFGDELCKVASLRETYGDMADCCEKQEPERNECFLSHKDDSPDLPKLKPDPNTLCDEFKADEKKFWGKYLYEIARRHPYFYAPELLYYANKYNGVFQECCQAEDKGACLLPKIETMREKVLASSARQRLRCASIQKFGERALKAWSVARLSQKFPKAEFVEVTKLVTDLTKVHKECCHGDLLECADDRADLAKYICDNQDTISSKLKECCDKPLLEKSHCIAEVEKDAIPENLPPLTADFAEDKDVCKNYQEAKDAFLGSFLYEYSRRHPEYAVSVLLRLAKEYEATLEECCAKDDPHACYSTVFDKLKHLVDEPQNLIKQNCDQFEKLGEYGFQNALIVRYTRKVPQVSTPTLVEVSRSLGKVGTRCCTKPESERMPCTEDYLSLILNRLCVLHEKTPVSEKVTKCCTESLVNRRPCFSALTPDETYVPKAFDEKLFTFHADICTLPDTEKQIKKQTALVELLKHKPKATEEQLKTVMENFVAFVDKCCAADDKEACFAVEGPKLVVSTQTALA
SMILES,composite z-score [1],composite Z-score [2],composite z-score [3],composite z-score [4],composite z-score [5],composite z-score [6],composite z-score [7],composite z-score [8],composite z-score [9],composite z-score [10]
COC(=O)[C@@]1(Cc2ccc(OC)cc2)[C@H]2c3cc(C(=O)N4CCCC4)n(Cc4c(-c5ccccc5)noc4C)c3C[C@H]2CN1C(=O)c1ccccc1,0.634,0.216 (inactive),0.576,0.251,0.446,3.24,0.214,1.35,-0.748,0.978
O=C1O[C@H](c2ccccc2)[C@H](c2ccccc2)N2[C@H]1[C@@H](C(=O)NC[C@H](O)c1ccccc1)[C@]1(C(=O)Nc3ccc(C#CCCO)cc31)[C@H]2c1ccc(OCCO)cc1,0.834,0.182 (inactive),0.0311,-0.0666,0.627,1.7,-0.0479,1.29,-0.327,1.08
CCCCCCc1nc(C2CC2)cc2c1[Si](C(C)C)(C(C)C)O[C@H]2c1ccccc1,-0.948,-0.228 (inactive),-0.0647,-0.126,-0.324,-0.724,0.649,-0.698,0.21,0.327
COC(=O)C1=CC(CCCO)=CC(C2CC2)N(C)C=C1C(=O)OC (stereo not given),1.04,0.856 (inactive),-0.0108,-0.0668,0.97,1.09,0.687,0.0065,-0.761,0.0472
COc1ccc(-c2cc3c(c(CCc4ccccc4)n2)[Si](C(C)C)(C(C)C)OC3)cn1,-0.0428,0.147 (inactive),-0.152,-0.169,-0.173,0.132,-0.376,-0.296,0.105,-0.0689
COC(=O)C(CC#Cc1ccc2c(c1)[C@]1(C(=O)N2)[C@H](C(=O)N2CCN(c3ncccn3)CC2)[C@H]2C(=O)O[C@H](c3ccccc3)[C@H](c3ccccc3)N2[C@@H]1c1ccc(OCCO)cc1)C(=O)OC,0.535,-0.425 (inactive),0.207,-0.0821,0.259,1.41,-0.192,1.3,0.621,1.07
COCCCNC(=O)[C@@]1(Cc2ccccc2N=[N+]=[N-])N=C(c2ccc(OCCCO)cc2)O[C@H]1c1ccccc1,0.533,0.93 (inactive),0.0749,0.0202,0.35,1.99,1.25,1.04,0.099,0.79
CN(C)C(=O)[C@@]1(CCS(=O)(=O)c2ccccc2)N=C(c2ccc(OCCCO)cc2)O[C@H]1c1ccccc1,1.02,1.19 (inactive),0.413,-0.115,0.646,2.15,0.862,1.16,-0.98,0.761
COc1ccc([Si](C)(C)[C@@H]2[C@@H](CC(=O)N(CCO)Cc3ccccc3)O[C@]3(C(=O)N(c4ccccc4)c4ccccc43)[C@H]2C)cc1,0.593,0.657 (inactive),0.105,-0.162,0.357,1.07,0.0513,0.981,1.4,1.1
O=C1OCCC=C[C@H]2OC34C=CCN(Cn5nnc6ccccc65)C(=O)[C@H]3N(CCCCCCO)C(=O)[C@@H]4C12 (stereo not given in full),-0.587,0.688 (inactive),-0.429,-0.0532,0.875,-0.591,0.755,-0.365,-1.31,-0.718
COC(=O)[C@@]1(Cc2ccc(F)cc2)[C@H]2c3cc(C(=O)N(C)C)n(CCc4ccc(O)c(OC)c4)c3C[C@H]2CN1C(=O)c1ccccc1,0.24,-0.399 (inactive),0.842,1.02,0.25,0.694,0.311,0.326,0.497,-0.0415
[N-]=[N+]=NCc1ccccc1[C@H]1OC(c2ccc(OCCCO)cc2)=N[C@@]1(CCS(=O)(=O)c1ccccc1)C(=O)NCC(O)CO (stereo not given in full),0.567,0.652 (inactive),0.11,0.0697,0.736,3.48,1.04,1.06,-0.0485,0.939
